# Legend:
# Experiment in all cases: DAPPL (digital affinity profiling via proximity ligation, sequencing); 10 mM Tris-HCl pH 7.5, 50 mM NaCl, 1 mM DTT, 4% glycerol, room temperature, 30 min; GST-TFs on glutathione beads, 16-mer random dsDNA library, 0.1% formaldehyde crosslink after washing; high values mean tight binding
# [1] = biological target: T1, FLI1 (Homo sapiens, UniProt Q01543 1-452); conditions: protein: recombinant; tags: N-terminal GST; dsDNA, one strand shown
# T1 sequence: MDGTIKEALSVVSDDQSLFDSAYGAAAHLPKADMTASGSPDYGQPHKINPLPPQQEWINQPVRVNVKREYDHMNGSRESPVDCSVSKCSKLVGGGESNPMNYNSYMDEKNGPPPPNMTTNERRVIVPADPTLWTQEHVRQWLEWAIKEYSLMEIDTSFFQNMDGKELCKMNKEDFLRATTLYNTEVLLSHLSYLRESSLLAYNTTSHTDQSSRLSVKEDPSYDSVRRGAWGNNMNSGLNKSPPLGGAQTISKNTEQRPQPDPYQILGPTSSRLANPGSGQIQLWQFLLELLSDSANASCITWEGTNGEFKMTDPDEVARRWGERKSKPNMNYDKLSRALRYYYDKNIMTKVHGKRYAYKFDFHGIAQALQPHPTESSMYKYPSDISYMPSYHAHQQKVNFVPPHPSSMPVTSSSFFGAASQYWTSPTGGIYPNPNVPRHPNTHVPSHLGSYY
# Procedure, shortened: (§1)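 Binding signal is defined as a hexamer's read frequency for one factor over its frequency for the tag-only sample. To obtain reads, GST-fused human transcription factors were expressed in yeast, captured on glutathione beads, barcoded with DNA and pooled with that sample. Pools met 200 nmole of a 16-mer random double-stranded DNA library in Tris/NaCl/DTT/glycerol buffer for 30 min at room temperature before washing, 0.1% formaldehyde crosslinking, proximity ligation (BsaI/T4 ligase, 1 h, 37 °C), PCR and Illumina NextSeq500 sequencing.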
# [2] = biological target: T2, ELK1 (Homo sapiens, UniProt P19419 1-428); conditions: protein: recombinant; tags: N-terminal GST; dsDNA, one strand shown
# T2 sequence: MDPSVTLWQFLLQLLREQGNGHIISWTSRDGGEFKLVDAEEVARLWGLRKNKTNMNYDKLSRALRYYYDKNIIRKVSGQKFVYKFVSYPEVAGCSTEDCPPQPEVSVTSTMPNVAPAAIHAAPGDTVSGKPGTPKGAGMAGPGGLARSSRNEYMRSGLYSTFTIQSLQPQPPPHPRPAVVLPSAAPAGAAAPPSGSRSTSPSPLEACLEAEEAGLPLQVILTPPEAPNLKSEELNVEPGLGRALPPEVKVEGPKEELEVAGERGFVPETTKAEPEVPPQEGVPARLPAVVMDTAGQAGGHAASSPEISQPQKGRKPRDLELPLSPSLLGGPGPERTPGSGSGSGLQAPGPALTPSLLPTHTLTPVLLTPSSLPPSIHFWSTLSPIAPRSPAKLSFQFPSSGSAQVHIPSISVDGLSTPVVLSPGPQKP
# Procedure, shortened: as §1
# [3] = biological target: T3, GABPA (Homo sapiens, UniProt Q06546 1-454); conditions: protein: recombinant; tags: N-terminal GST; dsDNA, one strand shown
# T3 sequence: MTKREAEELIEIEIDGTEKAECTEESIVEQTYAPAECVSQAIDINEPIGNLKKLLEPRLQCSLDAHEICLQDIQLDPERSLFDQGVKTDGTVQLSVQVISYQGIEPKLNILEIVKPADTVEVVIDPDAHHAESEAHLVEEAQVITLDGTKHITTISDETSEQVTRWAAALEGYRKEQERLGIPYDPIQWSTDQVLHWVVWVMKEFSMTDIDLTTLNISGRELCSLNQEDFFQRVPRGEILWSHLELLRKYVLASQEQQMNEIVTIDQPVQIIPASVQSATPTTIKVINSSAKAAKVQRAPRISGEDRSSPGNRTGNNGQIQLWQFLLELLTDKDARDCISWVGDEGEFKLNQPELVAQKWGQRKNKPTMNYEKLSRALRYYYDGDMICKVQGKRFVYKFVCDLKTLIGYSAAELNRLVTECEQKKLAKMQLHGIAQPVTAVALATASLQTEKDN
# Procedure, shortened: as §1
# [4] = biological target: T4, ERG (Homo sapiens, UniProt P11308 1-479); conditions: protein: recombinant; tags: N-terminal GST; dsDNA, one strand shown
# T4 sequence: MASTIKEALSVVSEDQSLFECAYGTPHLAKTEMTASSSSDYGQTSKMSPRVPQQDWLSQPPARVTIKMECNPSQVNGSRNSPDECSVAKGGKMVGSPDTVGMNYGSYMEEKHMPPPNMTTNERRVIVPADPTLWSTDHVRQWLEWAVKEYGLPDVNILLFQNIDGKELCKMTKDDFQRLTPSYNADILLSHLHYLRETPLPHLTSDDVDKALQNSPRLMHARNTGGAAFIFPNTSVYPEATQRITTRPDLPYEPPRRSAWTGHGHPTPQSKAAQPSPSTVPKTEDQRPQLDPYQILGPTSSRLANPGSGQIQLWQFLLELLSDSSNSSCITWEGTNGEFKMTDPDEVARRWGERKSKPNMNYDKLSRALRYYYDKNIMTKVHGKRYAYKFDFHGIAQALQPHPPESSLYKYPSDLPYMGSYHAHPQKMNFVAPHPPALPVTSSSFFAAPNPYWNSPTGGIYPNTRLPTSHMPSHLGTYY
# Procedure, shortened: as §1
# [5] = biological target: ELF1 (Homo sapiens, UniProt P32519 1-619); conditions: protein: recombinant; tags: N-terminal GST; dsDNA, one strand shown
# Chain of ELF1 (P32519 whole entry): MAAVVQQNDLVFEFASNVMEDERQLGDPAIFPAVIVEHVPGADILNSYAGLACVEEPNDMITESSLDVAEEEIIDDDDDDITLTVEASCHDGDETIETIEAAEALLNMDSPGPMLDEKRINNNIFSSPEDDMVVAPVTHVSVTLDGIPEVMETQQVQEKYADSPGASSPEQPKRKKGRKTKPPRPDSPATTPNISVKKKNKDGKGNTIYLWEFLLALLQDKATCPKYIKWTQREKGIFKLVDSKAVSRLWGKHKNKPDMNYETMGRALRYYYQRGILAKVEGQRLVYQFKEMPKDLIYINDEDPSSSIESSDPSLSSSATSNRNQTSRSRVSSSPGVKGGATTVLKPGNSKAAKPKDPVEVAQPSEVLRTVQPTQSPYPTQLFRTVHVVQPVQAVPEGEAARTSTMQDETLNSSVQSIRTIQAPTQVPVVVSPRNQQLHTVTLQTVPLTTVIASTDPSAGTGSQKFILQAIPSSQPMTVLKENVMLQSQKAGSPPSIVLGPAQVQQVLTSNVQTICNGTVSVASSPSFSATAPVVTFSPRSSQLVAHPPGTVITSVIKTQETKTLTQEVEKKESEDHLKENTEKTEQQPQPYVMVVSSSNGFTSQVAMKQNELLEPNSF
# Procedure, shortened: as §1
# [6] = biological target: T5, EHF (Homo sapiens, UniProt Q9NZC4 1-300); conditions: protein: recombinant; tags: N-terminal GST; dsDNA, one strand shown
# T5 sequence: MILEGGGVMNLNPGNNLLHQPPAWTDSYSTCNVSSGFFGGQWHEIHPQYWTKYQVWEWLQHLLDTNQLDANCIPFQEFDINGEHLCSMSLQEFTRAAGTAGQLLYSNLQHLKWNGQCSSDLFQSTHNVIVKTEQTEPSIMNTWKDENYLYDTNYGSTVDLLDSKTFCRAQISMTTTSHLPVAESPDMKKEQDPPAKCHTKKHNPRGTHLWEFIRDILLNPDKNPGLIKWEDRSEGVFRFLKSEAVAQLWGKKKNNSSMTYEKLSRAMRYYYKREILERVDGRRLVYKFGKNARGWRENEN
# Procedure, shortened: as §1
# [7] = biological target: SPI1 (Homo sapiens, UniProt P17947 1-270); conditions: protein: recombinant; tags: N-terminal GST; dsDNA, one strand shown
# Procedure, shortened: as §1
# [8] = biological target: SPIB (Homo sapiens, UniProt Q01892 1-262); conditions: protein: recombinant; tags: N-terminal GST; dsDNA, one strand shown
# Chain of SPIB (Q01892 whole entry): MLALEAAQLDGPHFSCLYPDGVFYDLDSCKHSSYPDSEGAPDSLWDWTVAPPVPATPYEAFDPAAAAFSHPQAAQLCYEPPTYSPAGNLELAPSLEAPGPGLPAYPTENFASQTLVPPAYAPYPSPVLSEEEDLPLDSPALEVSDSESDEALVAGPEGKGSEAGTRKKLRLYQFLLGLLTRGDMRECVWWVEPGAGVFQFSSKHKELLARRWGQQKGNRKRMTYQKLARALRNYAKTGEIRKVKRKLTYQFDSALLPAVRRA
# Procedure, shortened: as §1
# [9] = biological target: T6, ELK3 (Homo sapiens, UniProt P41970 1-407); conditions: protein: recombinant; tags: N-terminal GST; dsDNA, one strand shown
# T6 sequence: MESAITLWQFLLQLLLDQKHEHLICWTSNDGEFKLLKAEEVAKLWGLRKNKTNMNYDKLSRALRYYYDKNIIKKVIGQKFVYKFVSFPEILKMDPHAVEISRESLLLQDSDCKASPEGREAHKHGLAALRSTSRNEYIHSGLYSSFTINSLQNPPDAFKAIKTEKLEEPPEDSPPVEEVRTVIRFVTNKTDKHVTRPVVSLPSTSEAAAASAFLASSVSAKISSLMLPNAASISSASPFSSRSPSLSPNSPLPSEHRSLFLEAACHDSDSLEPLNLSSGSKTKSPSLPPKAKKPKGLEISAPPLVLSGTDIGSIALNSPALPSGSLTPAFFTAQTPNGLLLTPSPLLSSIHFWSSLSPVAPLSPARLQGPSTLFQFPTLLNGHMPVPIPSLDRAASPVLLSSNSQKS
# Procedure, shortened: as §1
# [10] = biological target: T7, FEV (Homo sapiens, UniProt Q99581 1-238); conditions: protein: recombinant; tags: N-terminal GST; dsDNA, one strand shown
# T7 sequence: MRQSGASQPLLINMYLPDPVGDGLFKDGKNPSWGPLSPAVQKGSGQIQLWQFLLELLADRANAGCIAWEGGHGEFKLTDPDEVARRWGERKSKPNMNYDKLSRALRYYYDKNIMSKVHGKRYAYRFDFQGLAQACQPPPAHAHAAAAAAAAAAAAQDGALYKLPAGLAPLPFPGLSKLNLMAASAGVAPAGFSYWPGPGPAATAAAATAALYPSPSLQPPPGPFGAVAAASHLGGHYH
# Procedure, shortened: as §1
# [11] = biological target: ETV5 (Homo sapiens, UniProt P41161 1-510); conditions: protein: recombinant; tags: N-terminal GST; dsDNA, one strand shown
# Chain of ETV5 (P41161 whole entry): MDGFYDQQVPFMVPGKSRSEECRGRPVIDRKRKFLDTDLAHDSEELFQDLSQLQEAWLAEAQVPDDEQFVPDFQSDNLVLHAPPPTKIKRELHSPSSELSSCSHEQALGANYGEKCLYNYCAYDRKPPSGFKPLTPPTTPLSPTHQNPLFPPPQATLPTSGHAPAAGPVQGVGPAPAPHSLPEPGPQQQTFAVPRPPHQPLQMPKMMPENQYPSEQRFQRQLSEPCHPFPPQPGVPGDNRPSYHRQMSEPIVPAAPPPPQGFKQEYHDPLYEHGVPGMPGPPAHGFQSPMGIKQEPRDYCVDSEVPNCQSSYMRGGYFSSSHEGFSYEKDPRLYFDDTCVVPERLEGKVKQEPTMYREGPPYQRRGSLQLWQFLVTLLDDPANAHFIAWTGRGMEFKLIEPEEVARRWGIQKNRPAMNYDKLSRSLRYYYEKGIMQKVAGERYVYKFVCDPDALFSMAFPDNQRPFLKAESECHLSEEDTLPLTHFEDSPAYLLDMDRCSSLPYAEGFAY
# Procedure, shortened: as §1
# [12] = biological target: HSF1 (Homo sapiens, UniProt Q00613 1-529); conditions: protein: recombinant; tags: N-terminal GST; chain copies: 3; dsDNA, one strand shown
# Chain of HSF1 (Q00613 whole entry): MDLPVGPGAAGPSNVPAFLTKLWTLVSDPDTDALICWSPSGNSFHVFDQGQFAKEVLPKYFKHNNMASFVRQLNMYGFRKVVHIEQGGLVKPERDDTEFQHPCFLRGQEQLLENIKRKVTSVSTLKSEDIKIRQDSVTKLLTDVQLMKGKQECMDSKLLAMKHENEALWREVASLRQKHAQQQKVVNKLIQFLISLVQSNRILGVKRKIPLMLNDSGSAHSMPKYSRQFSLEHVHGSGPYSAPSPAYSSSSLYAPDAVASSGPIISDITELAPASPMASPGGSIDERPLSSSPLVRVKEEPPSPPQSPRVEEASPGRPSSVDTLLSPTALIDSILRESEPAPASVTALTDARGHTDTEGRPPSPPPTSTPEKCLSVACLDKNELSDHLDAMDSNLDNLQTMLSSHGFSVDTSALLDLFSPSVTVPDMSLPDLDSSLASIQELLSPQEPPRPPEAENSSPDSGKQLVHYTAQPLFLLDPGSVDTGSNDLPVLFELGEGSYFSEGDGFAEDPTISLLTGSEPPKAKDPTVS
# Procedure, shortened: as §1
# [13] = biological target: T8, SPIC (Homo sapiens, UniProt Q8N5J4 1-248); conditions: protein: recombinant; tags: N-terminal GST; dsDNA, one strand shown
# T8 sequence: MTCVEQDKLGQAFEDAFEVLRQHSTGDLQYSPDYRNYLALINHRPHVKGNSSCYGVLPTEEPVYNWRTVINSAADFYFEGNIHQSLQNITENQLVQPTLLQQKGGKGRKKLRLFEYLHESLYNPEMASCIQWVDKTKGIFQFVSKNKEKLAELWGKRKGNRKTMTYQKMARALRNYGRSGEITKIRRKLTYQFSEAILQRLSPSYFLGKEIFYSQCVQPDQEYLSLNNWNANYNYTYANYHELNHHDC
# Procedure, shortened: as §1
# [14] = biological target: ELF4 (Homo sapiens, UniProt Q99607 1-663); conditions: protein: recombinant; tags: N-terminal GST; dsDNA, one strand shown
# Chain of ELF4 (Q99607 whole entry): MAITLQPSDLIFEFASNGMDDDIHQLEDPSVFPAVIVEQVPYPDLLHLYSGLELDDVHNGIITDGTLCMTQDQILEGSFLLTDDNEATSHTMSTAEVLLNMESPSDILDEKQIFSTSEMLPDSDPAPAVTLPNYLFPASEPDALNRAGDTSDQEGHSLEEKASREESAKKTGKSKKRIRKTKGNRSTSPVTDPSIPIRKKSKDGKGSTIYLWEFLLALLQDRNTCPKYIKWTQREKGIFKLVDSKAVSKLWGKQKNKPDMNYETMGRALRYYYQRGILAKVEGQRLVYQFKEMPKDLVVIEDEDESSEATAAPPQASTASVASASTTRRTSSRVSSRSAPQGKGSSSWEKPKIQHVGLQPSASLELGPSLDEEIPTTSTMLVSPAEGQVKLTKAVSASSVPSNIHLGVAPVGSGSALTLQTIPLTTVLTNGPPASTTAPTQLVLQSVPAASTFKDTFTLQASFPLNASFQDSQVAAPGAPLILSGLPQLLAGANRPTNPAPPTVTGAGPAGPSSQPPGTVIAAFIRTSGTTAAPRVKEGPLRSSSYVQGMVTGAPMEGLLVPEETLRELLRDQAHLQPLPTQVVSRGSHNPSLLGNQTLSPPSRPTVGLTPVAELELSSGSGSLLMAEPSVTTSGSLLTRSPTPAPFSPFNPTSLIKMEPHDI
# Procedure, shortened: as §1
# [15] = biological target: T9, ELK4 (Homo sapiens, UniProt P28324-2 1-405); conditions: protein: recombinant; tags: N-terminal GST; dsDNA, one strand shown
# T9 sequence: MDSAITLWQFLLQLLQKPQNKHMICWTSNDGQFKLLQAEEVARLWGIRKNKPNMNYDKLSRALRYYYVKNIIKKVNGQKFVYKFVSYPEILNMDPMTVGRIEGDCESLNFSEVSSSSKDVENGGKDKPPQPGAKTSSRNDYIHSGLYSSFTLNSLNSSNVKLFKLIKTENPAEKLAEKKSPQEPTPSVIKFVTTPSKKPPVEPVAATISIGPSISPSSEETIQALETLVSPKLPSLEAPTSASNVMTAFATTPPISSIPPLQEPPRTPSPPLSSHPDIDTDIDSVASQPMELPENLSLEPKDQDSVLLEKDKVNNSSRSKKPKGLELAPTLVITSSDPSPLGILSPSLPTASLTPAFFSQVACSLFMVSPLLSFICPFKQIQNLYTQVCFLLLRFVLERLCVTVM
# Procedure, shortened: as §1
# [16] = biological target: T10, ETV2 (Homo sapiens, UniProt O00321 1-342); conditions: protein: recombinant; tags: N-terminal GST; dsDNA, one strand shown
# T10 sequence: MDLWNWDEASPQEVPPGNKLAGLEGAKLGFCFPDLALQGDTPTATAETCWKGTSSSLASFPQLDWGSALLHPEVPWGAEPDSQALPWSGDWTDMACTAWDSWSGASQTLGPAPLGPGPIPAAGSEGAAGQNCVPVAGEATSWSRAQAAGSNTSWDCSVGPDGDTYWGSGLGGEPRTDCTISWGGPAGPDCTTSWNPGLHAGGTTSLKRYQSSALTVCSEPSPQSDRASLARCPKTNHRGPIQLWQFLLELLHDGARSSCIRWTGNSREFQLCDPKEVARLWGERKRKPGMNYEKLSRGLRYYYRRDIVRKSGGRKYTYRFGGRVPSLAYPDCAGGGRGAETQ
# Procedure, shortened: as §1
# [17] = biological target: T11, ELF3 (Homo sapiens, UniProt P78545 1-371); conditions: protein: recombinant; tags: N-terminal GST; dsDNA, one strand shown
# T11 sequence: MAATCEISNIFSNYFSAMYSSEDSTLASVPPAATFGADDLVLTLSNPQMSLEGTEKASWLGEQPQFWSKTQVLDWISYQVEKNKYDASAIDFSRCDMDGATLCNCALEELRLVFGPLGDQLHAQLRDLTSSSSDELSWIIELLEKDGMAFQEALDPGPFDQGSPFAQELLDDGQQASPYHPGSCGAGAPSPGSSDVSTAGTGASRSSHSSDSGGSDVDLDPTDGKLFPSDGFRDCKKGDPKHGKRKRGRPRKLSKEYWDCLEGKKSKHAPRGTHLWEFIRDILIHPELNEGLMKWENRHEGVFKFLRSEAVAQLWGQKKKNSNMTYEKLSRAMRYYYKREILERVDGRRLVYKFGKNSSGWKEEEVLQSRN
# Procedure, shortened: as §1
# [18] = biological target: CRX (Homo sapiens, UniProt O43186 1-299); conditions: protein: recombinant; tags: N-terminal GST; dsDNA, one strand shown
# Chain of CRX (O43186 whole entry): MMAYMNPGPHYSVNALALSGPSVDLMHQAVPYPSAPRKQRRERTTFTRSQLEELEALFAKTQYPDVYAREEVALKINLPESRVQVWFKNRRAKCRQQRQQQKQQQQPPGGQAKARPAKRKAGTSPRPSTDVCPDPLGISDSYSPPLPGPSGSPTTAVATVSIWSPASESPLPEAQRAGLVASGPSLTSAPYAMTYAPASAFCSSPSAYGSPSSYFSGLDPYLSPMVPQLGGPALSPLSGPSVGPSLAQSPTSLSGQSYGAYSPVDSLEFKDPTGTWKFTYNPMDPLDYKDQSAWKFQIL
# Procedure, shortened: as §1
# [19] = biological target: ETV1 (Homo sapiens, UniProt P50549 1-477); conditions: protein: recombinant; tags: N-terminal GST; dsDNA, one strand shown
# Chain of ETV1 (P50549 whole entry): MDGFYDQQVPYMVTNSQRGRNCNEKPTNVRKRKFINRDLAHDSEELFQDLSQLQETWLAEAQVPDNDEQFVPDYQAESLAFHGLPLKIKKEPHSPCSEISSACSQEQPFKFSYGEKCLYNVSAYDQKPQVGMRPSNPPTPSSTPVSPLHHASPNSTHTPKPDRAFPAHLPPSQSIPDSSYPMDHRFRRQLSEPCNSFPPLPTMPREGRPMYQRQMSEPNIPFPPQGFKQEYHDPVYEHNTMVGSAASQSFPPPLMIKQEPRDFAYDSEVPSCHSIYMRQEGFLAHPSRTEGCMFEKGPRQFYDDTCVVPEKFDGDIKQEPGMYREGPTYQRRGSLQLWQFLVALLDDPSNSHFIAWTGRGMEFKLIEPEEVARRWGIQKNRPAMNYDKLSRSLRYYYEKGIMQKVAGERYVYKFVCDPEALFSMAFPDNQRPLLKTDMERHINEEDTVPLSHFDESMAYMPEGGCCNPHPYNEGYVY
# Procedure, shortened: as §1
sequence,measurement,setting,value
TATTTG,binding signal,[1],"1.52 fold enrichment (6-mer frequency, TF over GST control)"
same,binding signal,[2],"1.41 fold enrichment (6-mer frequency, TF over GST control)"
same,binding signal,[3],"1.43 fold enrichment (6-mer frequency, TF over GST control)"
same,binding signal,[4],"1.47 fold enrichment (6-mer frequency, TF over GST control)"
same,binding signal,[5],"1.35 fold enrichment (6-mer frequency, TF over GST control)"
same,binding signal,[6],"1.45 fold enrichment (6-mer frequency, TF over GST control)"
same,binding signal,[7],"1.46 fold enrichment (6-mer frequency, TF over GST control)"
same,binding signal,[8],"1.46 fold enrichment (6-mer frequency, TF over GST control)"
same,binding signal,[9],"1.39 fold enrichment (6-mer frequency, TF over GST control)"
same,binding signal,[10],"1.39 fold enrichment (6-mer frequency, TF over GST control)"
same,binding signal,[11],"1.47 fold enrichment (6-mer frequency, TF over GST control)"
same,binding signal,[12],"1.43 fold enrichment (6-mer frequency, TF over GST control)"
same,binding signal,[13],"1.25 fold enrichment (6-mer frequency, TF over GST control)"
same,binding signal,[14],"1.3 fold enrichment (6-mer frequency, TF over GST control)"
same,binding signal,[15],"1.26 fold enrichment (6-mer frequency, TF over GST control)"
same,binding signal,[16],"1.27 fold enrichment (6-mer frequency, TF over GST control)"
same,binding signal,[17],"1.45 fold enrichment (6-mer frequency, TF over GST control)"
same,binding signal,[18],"1.71 fold enrichment (6-mer frequency, TF over GST control)"
same,binding signal,[19],"1.4 fold enrichment (6-mer frequency, TF over GST control)"

# Source: article PMC7862700, “An all-to-all approach to the identification of sequence-specific readers for epigenetic DNA modifications on cytosine”
